Screening results from PubChem BioAssay.
This is a sample that favours compounds with a hit; in the whole collection about 10% have one here.
JMJD2A Tudor: inhibitors of human JMJD2A Tudor domain; O75164; AlphaScreen JMJD2A-Tudor / H3K4me3 peptide binding; Potency, µM (titrated, usually from 114 µM), usual class: inhibitors; actives 4.4% (n = 390,000); also: nearly all actives have a fitted effect of over 50% in size
CtBP-E1A inh: blocks the CtBP interaction with E1A. AlphaScreen GST-E1A/His-CtBP binding, 1536-well; hits give low values. activity change, % (concentration not given with the values). actives 0.49% (n = 340,000). AID 651724; in the data active = activity change below about -65%; inconclusive = mostly about -30% to -63%
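GST-E1A and His-tagged CtBP (125 nM each as 5X stock) were preincubated with pin-transferred compound for 2 h at 37 °C in the dark, then glutathione donor and nickel acceptor beads were added for 1 h before AlphaScreen reading.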
Six1-Eya2 blk: inhibitors of human Six1/Eya2 interaction | AlphaScreen GST-Six1/His-Eya2 binding, biochemical; hits give low values | activity change, % (test concentration not listed) | actives 0.56% (n = 360,000); in the data active = activity change below about -65%; inconclusive = mostly about -30% to -63%
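AlphaScreen luminescence read after one hour at 37 °C in darkness. Pin-transferred compounds met GST-Six1 and His-Eya2 protein (5X stock 250 nM/500 nM) plus glutathione donor and Ni-chelate acceptor beads (5X, 50 ug/mL).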
G9a block: G9a (human) methyltransferase inhibition; Q96KQ7; G9a H3K9 monomethylation, AlphaScreen, 2 h; Potency, µM (series often up to 102 µM), most hits filed as inhibitors; actives 8.8% (n = 350,000); also: nearly all actives have a fitted effect of over 75% in size
Target sequence (Q96KQ7 913-1193 limits assumed): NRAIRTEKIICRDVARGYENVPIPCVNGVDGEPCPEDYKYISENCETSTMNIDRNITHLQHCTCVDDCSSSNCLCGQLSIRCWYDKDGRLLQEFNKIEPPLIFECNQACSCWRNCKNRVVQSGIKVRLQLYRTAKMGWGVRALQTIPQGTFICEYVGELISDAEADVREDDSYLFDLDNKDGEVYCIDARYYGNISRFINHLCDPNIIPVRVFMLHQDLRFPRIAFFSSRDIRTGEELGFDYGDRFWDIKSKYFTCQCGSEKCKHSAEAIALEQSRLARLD
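Step 1: enzyme (final 20 nM) with compound, 15 min RT. Step 2: substrate peptide 500 nM and SAM 20 uM, 2 h RT. Step 3: anti-H3K9me1 antibody and AlphaScreen beads, 10 min, then plate read.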
BAZ2B block: inhibitors of human BAZ2B bromodomain; Q9UIF8; AlphaScreen BAZ2B-H3K14Ac peptide displacement; Potency, µM (highest dose often 114 µM), usual class: inhibitors; actives 4.4% (n = 360,000); also: nearly all actives have a fitted effect of over 60% in size
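Multi-concentration screen (max 110 uM) measuring displacement of acetylated histone H3 peptide from BAZ2B by AlphaScreen, using 50 nM protein, 50 nM peptide and 10 ug/mL streptavidin donor plus Ni-chelate acceptor beads.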
HP1b chromo inh: blocks HP1-beta chromodomain binding to methylated histone tails; Potency, µM (highest dose often 114 µM), most hits filed as inhibitors; AID 540317; actives 0.56% (n = 390,000); P83916; AlphaScreen HP1-beta / biotin-H3K9me3 peptide binding; also: nearly all actives have a fitted effect of over 70% in size
Target sequence (P83916 whole entry, looked up): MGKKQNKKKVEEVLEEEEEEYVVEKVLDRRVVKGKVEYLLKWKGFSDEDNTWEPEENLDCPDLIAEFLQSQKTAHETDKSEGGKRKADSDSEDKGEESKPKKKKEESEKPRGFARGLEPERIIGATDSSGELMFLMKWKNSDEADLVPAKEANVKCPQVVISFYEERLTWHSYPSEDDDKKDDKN
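AlphaScreen: HP1-beta (50 nM) preformed 30 min with biotin-H3(1-18)K9me3 peptide (50 nM) in PBS pH 7.4, 0.01% Tween-20. Compound added for 30 min at RT, then streptavidin donor/nickel chelate acceptor beads (10 ug/mL) for 30 min.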
Hits are given with their value; 0 = inactive; ? = inconclusive; - = no result shown; [ ] = another dose, or the depositor's remark. Unless noted, calls follow the shape of the dose curve; as a rule, active = well fitted inhibition curve with a large enough effect; inconclusive = small, poorly fitted or top-dose-only effect; inactive = no such curve, though single readings can be large or run the other way.

SMILES	JMJD2A Tudor	CtBP-E1A inh	Six1-Eya2 blk	G9a block	BAZ2B block	HP1b chromo inh
Cc1cc(C(=O)N/N=C/c2ccc([N+](=O)[O-])cc2)c2ccccc2n1	0	0	0	0	0	0
CC(C)c1ccc(Nc2nc(N3CCOCC3)nc(N3CCOCC3)n2)cc1	-	0	0	-	-	-
O=C(CNC(=O)[C@@H]1Cc2ccccc2CN1)NCc1ccco1	0	-	0	70.8µM	0	0
CCCN1CCN(C(=S)Nc2ccc3nc(N4CCN(CC)CC4)cc(C)c3c2)CC1	0	0	0	45µM	0	0
Cn1c(=O)c2c(ncn2CCN(CCO)Cc2ccccc2)n(C)c1=O	0	0	0	39.8µM	0	0
O=C(CNC(=O)c1ccco1)Nc1ccc(F)c(Cl)c1	0	0	0	0	0	0
O=C(N/N=C/c1ccccc1C(=O)O)C(=O)N1CCCCC1	0	0	0	0	0	0
CCOc1cccc(/C=N/NC(=S)Nc2cc(S(=O)(=O)N3CCOCC3)ccc2N2CCOCC2)c1O	?	-97	-87	0	?	0
Cc1ccc(-n2nc3cc(C)c(N)cc3n2)cc1	0	0	0	1.58µM	?	0
C/C(=N\NC(=O)c1nnn(-c2nonc2N)c1CN(C)c1ccccc1)c1ccccn1	22µM	-	-91	0	8.9µM	0
CN1CCN(C(=S)Nc2ccc(S(N)(=O)=O)cc2)CC1	0	0	0	39.8µM	0	0
Oc1ccc2ccccc2c1CN1CCCC1	0	0	0	6.3µM	0	0
Cc1ccc(NC(=O)C2C3C=CC4(O3)C2C(=O)N(CCCN2CCOCC2)C4C(=O)NC2CCCCC2)cc1Cl (stereo not given)	0	0	0	?	0	0
COc1cccc(/C=C2/C(=O)NN(c3ccccc3)C2=O)c1	0	0	0	40µM	?	0
OC(c1ccc(Cl)c(Cl)c1)c1ncc(-c2ccccc2F)[nH]1 (stereo not given)	-	0	0	-	-	-
Cc1cc(C2=NNC(=Nc3ccc(S(=O)(=O)N4CCOCC4)cc3)SC2)c(C)n1C	?	0	0	32µM	0	0
Cc1oc2ncn(C)c(=O)c2c1C(=O)NCCCN1CCCC(C)C1 (stereo not given)	0	-	-	0	0	0
COc1cc(CCC(=O)Nc2nnc(-c3cccnc3)s2)cc(OC)c1OC	0	0	0	39.8µM	0	0
C=CCn1c(CSCc2ccc(F)cc2)n[nH]c1=S	0	-	0	-	0	0
O=C(Oc1ccc(O)cc1)C12CC3CC(CC(C3)C1)C2	56µM	0	0	40µM	0	?
Cc1cccc(C(=O)NC2CCCCCCC2)c1	0	0	0	0	0	0
O=C(O)CCc1ccc(-c2cccs2)n1NC(=O)c1ccco1	0	0	0	0	0	0
CCOC(=O)c1c(-c2ccc(C)o2)csc1NC(=O)CSc1nncs1	56µM	0	0	10µM	0	?
CSCCC(NS(=O)(=O)c1ccccc1)C(=O)Nc1nccs1 (stereo not given)	0	0	0	8.9µM	0	0
O=C(Nc1ccc(F)cc1F)c1ccccc1NC(=O)C1CC=CCC1C(=O)O (stereo not given)	0	0	0	0	0	0
SMILES	JMJD2A Tudor	CtBP-E1A inh	Six1-Eya2 blk	G9a block	BAZ2B block	HP1b chromo inh
O=C(Cn1cc(C(F)(F)F)ccc1=O)N/N=C/c1ccccc1O	0[11.4 µM]	-91	?	0	0	0
COc1cc(-c2cc3n(C)c(C)c(CCC(=O)NC4CCC(C)CC4)c(=O)n3n2)cc(OC)c1OC (stereo not given)	0	-	-	0	0	0
COc1cccc(NC(=O)C2C3C=CC4(O3)C2C(=O)N(CCCN2CCCCC2)C4C(=O)NC2CCCCC2)c1 (stereo not given)	0	0	0	0[12.7 µM]	?	0
CC(=O)n1c(Cl)c(NC(=O)CCl)c2ccccc21	0	0	0	?	45µM	0
OC(CN(Cc1ccccc1)Cc1ccccc1)c1ccccc1 (stereo not given)	0	0	0	-	-	0
CC[C@@H](C)[C@@H](CO)NC(=O)[C@H]1O[C@@H](n2cnc3c(N)ncnc32)[C@H](O)[C@@H]1O	-	0	0	-	-	-
Cn1c(=O)[nH]c(=O)c2c1nc(Br)n2Cc1ccc(Cl)cc1	-	0	0	-	-	-
Cc1ccc(C)c(NC(=O)CCC(=O)N/N=C/c2cc([N+](=O)[O-])ccc2O)c1	0[11.4 µM]	-	-85.7	0	0	0
Cc1nnc2sc(SCC(=O)Nc3nccs3)nn2c1=O	0	0	?	0	0	0
O=c1c2[nH]c3ccc(Br)cc3c2ncn1Cc1ccncc1	0	0	0	-	0	0
O=S(=O)(Nc1cccc2cccnc12)c1ccc2ccccc2c1	0	-	-	-	-	0
O=C(NCc1ccco1)/C(=C/c1ccc(C(F)(F)F)cc1)c1nc2ccccc2[nH]1	0	0	0	15.8µM	0	0
CCOc1cccc(-c2c(C(=O)N/N=C(\C)c3ccncc3)nnn2-c2nonc2N)c1	0	0	0	-	0	0
O=C(CCC1N=C2c3ccccc3N=C(SCc3cccc(F)c3)N2C1=O)NCc1cccs1 (stereo not given)	79µM	-	-	0	0	0
Cc1ccc(NC(=O)CN2C(=O)c3ccccc3Sc3ccc(C(=O)N4CCOCC4)cc32)cc1F	0	-	-	?	0	0
CCC(=O)NC1(Cc2ccc(O)cc2)CCCCC1	0	0	0	0	0	0
COc1ccc2c(=O)c3c(=O)n(Cc4ccco4)c(-c4ccco4)nc3oc2c1	?	?	?	17.8µM	?	0
N#Cc1c(N)oc(-c2ccco2)c1-c1ccco1	?	0	0	45µM	?	0
Cc1ccc(CNC(=O)CSc2nc3c(sc4ccccc43)c(=O)n2CCCC(=O)NCCO)cc1	0	-	-	0	0	0
CNC(=S)N/N=C/c1cc(C)n(-c2ccc(Cl)c(Cl)c2)c1C	?	0	0	45µM	35µM	?
O=C(CCN1C(=O)/C(=C/c2ccccc2Cl)SC1=S)Nc1ccccn1	0	-	0	7.9µM	?	0
COc1cccc(CNc2ccc(F)c([N+](=O)[O-])c2)c1O	?	0	0	50µM	0	0
O=S(=O)(c1ccccc1)c1nc(-c2ccc(F)cc2)oc1NCc1ccccc1	0	-	-	0	0	0
COc1ccc(-c2sc3cc(OC)ccc3c2-c2ccc(OCCN3CCCCC3)cc2)cc1	-	0	?	-	-	-
O=S(=O)(Nc1nc2ccccc2nc1N1CCN(CCO)CC1)c1cc(F)ccc1F	0	0	0	7.08µM	0	0
CCOc1cc(CNc2ccc(O)cc2)cc(Br)c1OCc1ccccc1F	50.1µM	?	0	11.2µM	0	17.8µM
CCn1nc([N+](=O)[O-])c(C(C#N)c2nc3ccccc3n2C)c(Cl)c1=O (stereo not given)	?	0	?	?	39.8µM	?
